FLuc inh-1 – Firefly luciferase inhibition profiling of diverse chemical library using quantitative high-throughput screening; Luciferin 4-monooxygenase (Photinus pyralis), P08659; purified P. pyralis luciferase, luminescence, biochemical; Potency, µM (top dose mostly 115 µM), hits mostly inhibitors; 76,000 compounds, 2.5% hits; further: nearly all actives have a fitted effect of over 65% in size
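Luminescence read by CCD imaging after purified firefly luciferase (10nM final) was added to substrate buffer holding 10uM D-luciferin and 10uM ATP, pH 7.5, pre-dosed with compound.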
3T3 cytotox – Cytotoxic Profiling in NIH 3T3 Cell Line of Diverse Libraries Using Quantitative High-Throughput Screening; NIH 3T3 viability, CellTiter-Glo ATP luminescence, 48-72 h; AID 1345082, 2018; Potency, µM (highest dose often 96.7 µM), hits mostly inhibitors; 94,000 compounds, 4.3% hits; further: nearly all actives have a fitted effect of over 55% in size
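First NIH 3T3 cells are plated at 400 cells/well; next compound is pinned in; then plates incubate 48 or 72 hr at 37 °C; finally CellTiter-Glo is added and luminescence read after 10 min.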
HEK cytotox – Cytotoxic Profiling in HEK 293 Cell Line of Diverse Libraries Using Quantitative High-Throughput Screening; HEK 293 viability, ATP luminescence (CellTiter-Glo), 48-72 h; Potency, µM (titrated, usually from 115 µM), actives largely listed as inhibitors; 94,000 compounds, 6.6% hits; AID 1345083, 2018; further: nearly all actives have a fitted effect of over 60% in size
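Read-out: CellTiter-Glo ATP luminescence. Cells: HEK 293, 250 cells/well. Exposure: 48 or 72 hr, 37 degree Celsius.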
NPR1 antag – Natriuretic polypeptide receptor (hNpr1) antagonism - Primary qHTS; Potency, µM (series often up to 46.3 µM), actives largely listed as inhibitors; 76,000 compounds, 1.6% hits; AID 1347048, 2019; HEK293 hNpr1 GloSensor cGMP, ANP-stimulated luminescence; calls by dose curve; further: nearly all actives have a fitted effect of over 60% in size
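HEK293 cells stably expressing human Npr1 and cGMP GloSensor pGS-40F, loaded 2 h with 2% GloSensor reagent, given compound 30 min at room temperature. Luminescence read before and 20 min after 0.1 nM hNppA.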
FLuc SDR no ATP – Firefly luciferase (FLuc-C-HiBiT) SDR gain of signal screen - without ATP; shares compounds with FLuc inh-1; Purified FLuc-C-HiBiT, Nano-Glo HiBiT luminescence, no ATP; Potency, µM (top dose mostly 32.7 µM), actives largely listed as activators; 1,300 compounds, 7.8% hits; AID 1963318, 2024; further: nearly all actives have a fitted effect of over 55% in size
FLuc SDR ATP – Firefly luciferase (FLuc-C-HiBiT) SDR gain of signal screen - plus ATP; shares compounds with FLuc inh-1; purified FLuc-C-HiBiT + ATP, HiBiT complementation luminescence; Potency, µM (series often up to 32.7 µM), usual class: activators; 1,300 compounds, 8.7% hits; AID 1963319, 2024;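 further: signal reports ligand binding via conformational change of the enzyme rather than luciferase catalysis; nearly all actives have a fitted effect of over 55% in size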
FLuc inh-2 – Firefly luciferase (FLuc-C-HiBiT) enzymatic inhibition screen - Functional assay; 1,300 compounds, 42% hits; shares compounds with FLuc inh-1; Potency, µM (highest dose often 32.7 µM), hits mostly inhibitors; purified FLuc-C-HiBiT enzyme, luciferin luminescence; further: nearly all actives have a fitted effect of over 70% in size
Of the large screens only hits and unclear results are named; the others gave an inactive call (follow-up assays come after a bar, where shown). Shown are actives, neighbours in structure and some others; about 11% of the full set was active somewhere. Unless noted, the call rests on the fitted dose curve; in most records, active means well fitted curve in the direction sought with a large enough effect; inconclusive means small, poorly fitted or top-dose-only effect, or another doubt; inactive means no such curve, though single readings can be large; an effect the other way counts as inactive or inconclusive.

Cc1ccc(C(=O)N2CCC(F)(C(=O)N3CCOCC3)CC2)s1	none (no result: FLuc inh-1, NPR1 antag)
COc1cccc(C(=O)Nc2ccc(O)c(-c3nc4ccccc4s3)c2)c1	none (no result: FLuc inh-1, 3T3 cytotox, HEK cytotox, NPR1 antag) | FLuc SDR no ATP inactive | FLuc SDR ATP inactive | FLuc inh-2 inactive
Cc1ccc(C(=O)N2CCCC(n3cc(-c4nc(-c5ccccc5)no4)nn3)C2)cc1 (stereo not drawn)	FLuc inh-1 inconclusive, 3T3 cytotox inconclusive, HEK cytotox inconclusive
COc1ccc(CN2CCc3nc(C(=O)NCc4cccc(F)c4)oc3CC2)cc1	3T3 cytotox inconclusive, HEK cytotox inconclusive
CCN(CC)S(=O)(=O)c1ccc2nc(NC(=O)c3cccnc3)sc2c1	none (no result: FLuc inh-1, 3T3 cytotox, HEK cytotox, NPR1 antag) | FLuc SDR no ATP inactive | FLuc SDR ATP inactive | FLuc inh-2 inconclusive
Cc1nc2ccc(-c3nc(C4CCOC4)no3)cc2s1 (stereo not drawn)	FLuc inh-1 2µM, 3T3 cytotox inconclusive, HEK cytotox inconclusive, NPR1 antag inconclusive | FLuc SDR no ATP inactive | FLuc SDR ATP inconclusive | FLuc inh-2 11.1µM
O=C(c1cc2ccc3cccnc3c2[nH]1)N1CCCCC1	none (no result: FLuc inh-1, 3T3 cytotox, HEK cytotox, NPR1 antag) | FLuc SDR no ATP 11.1µM | FLuc SDR ATP inconclusive | FLuc inh-2 1.57µM
CC1CCCN(C(=O)c2cc3ccc4cccnc4c3[nH]2)C1 (stereo not drawn)	none (no result: FLuc inh-1, 3T3 cytotox, HEK cytotox, NPR1 antag) | FLuc SDR no ATP 3.94µM | FLuc SDR ATP 2.48µM | FLuc inh-2 0.556µM
CCOC(=O)c1cccc(Nc2nc(-c3ccccc3)no2)c1	FLuc inh-1 1.78µM, HEK cytotox 28.2µM | FLuc SDR no ATP inactive | FLuc SDR ATP inconclusive | FLuc inh-2 inconclusive
O=C1c2cnc(-c3ccc(F)cc3)nc2OCCN1CC1CC1	none (no result: FLuc inh-1, 3T3 cytotox, HEK cytotox, NPR1 antag) | FLuc SDR no ATP inconclusive | FLuc SDR ATP inconclusive | FLuc inh-2 14.3µM
COc1cccc(NC(=O)c2ccc3c(c2)N(C)C2CCCN2C3=O)c1 (stereo not drawn)	FLuc inh-1 inconclusive
COc1ccc(C2=NOC3(CCN([S+](=O)([O-])c4cccs4)C3)C2)cc1 (stereo not drawn)	FLuc inh-1 5.62µM, 3T3 cytotox inconclusive, HEK cytotox inconclusive, NPR1 antag inconclusive | FLuc SDR no ATP inactive | FLuc SDR ATP inactive | FLuc inh-2 inactive
COc1ccc(NC(=O)[C@@H]2C[C@@H](c3cccc(C(F)(F)F)c3)N(C)C2)c(C)c1	3T3 cytotox inconclusive, HEK cytotox inconclusive
O=C(NC1CN(c2ccnc3ccnn23)C1)c1ccccc1	HEK cytotox inconclusive (no result: FLuc inh-1, NPR1 antag)
CC(C)(C)C(=O)N1CCCC(C(=O)N2CCC(c3nc4ncccc4[nH]3)CC2)C1 (stereo not drawn)	none (no result: FLuc inh-1, NPR1 antag)
COc1ccc(-c2ccc(C(=O)NC3CCCC3)cc2)nn1	HEK cytotox inconclusive (no result: FLuc inh-1, NPR1 antag)
Cc1cc(CNC(=O)C2CCCCn3nnnc32)c2[nH]c(-c3ccccc3)c(C)c2c1 (stereo not drawn)	FLuc inh-1 8.91µM, 3T3 cytotox 35.5µM, HEK cytotox 25.1µM | FLuc SDR no ATP inactive | FLuc SDR ATP inactive | FLuc inh-2 inconclusive
Cc1nn2c(c1-c1ccccc1C(C)C)N(C(=O)c1ccn(C)n1)CCC2	3T3 cytotox inconclusive
CCc1nc(-c2ccc(OC3CCN(C(=O)COc4ccc(F)cc4)C3)cc2)no1 (stereo not drawn)	3T3 cytotox inconclusive, HEK cytotox inconclusive, NPR1 antag inconclusive
COC(=O)N1CCC(C(=O)N2CCCC(c3nc4ccncc4[nH]3)C2)CC1 (stereo not drawn)	none (no result: FLuc inh-1, NPR1 antag)

From PubChem
